Reference: PubChem BioAssay
Active and inactive are the calls of the source.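 The calls were made as follows, unless noted: active = fluorescence slope after compound addition differing from the mean of all tested samples at 99.7% confidence, mostly higher but some lower; inactive = the rest.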

Assays:
[1] = inhibitors of TNFa-induced NFkB p65 translocation, primary screen, imaging, HUVEC, MLSMR starter and 10KST1 sets (AID 438;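 active = inhibition above 20% together with a positive visual image hit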;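 also: compound added about 3h40 before a 20 min TNFalpha stimulation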;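 as to inhibition: signal is the nuclear over cytoplasmic p65 intensity ratio per well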); conditions: HUVEC TNFa-induced p65 nuclear translocation; cell count: measured here: nuclei count (cytotoxicity indicator), at 2.08 µM; inhibition: at 2 µM, stronger effect = higher value, 0% TNFa-plus-vehicle, 100% no-TNFa wells
[2] = inhibitors of mutant huntingtin aggregation, primary screen, imaging, exon1htt(103Q)mCFP cells, high-content imaging (AID 483;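 active = visual image review flags a hit and inhibition of aggregation exceeds 20%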;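 also: compound exposure lasted 3 days before fixation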;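 as to nuclei count: percent of the per-plate median nuclei count of sample wells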); conditions: exon1htt(103Q)mCFP cell line, aggregate imaging, at 2 µM; inhibition of aggregation: stronger effect = higher value; nuclei count: measured here: cell count, toxicity
[3] = inhibitors of E-selectin induction by TNFa, primary screen, imaging, HUVEC, immunofluorescence, MLSMR starter and 10KST1 sets (AID 487;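 active = visually confirmed hit in the image check and inhibition above 20%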;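 as to inhibition: signal is fraction of cell area covered by stained E-selectin grains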;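 as to nuclei count: 100% = median nuclei count of all wells on the same plate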); conditions: HUVEC TNFalpha-induced E-selectin immunofluorescence imaging, at 2 µM; inhibition: stronger effect = higher value; nuclei count: measured here: cell number, toxicity
[4] = DUSP6 inhibitors restoring Erk phosphorylation by chemical complementation, primary imaging in DUSP6-transfected HeLa (AID 609;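 active = compounds giving at least 50% inhibition in the cell-based MKP-3 phosphatase rescue imaging test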;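 as to inhibition: phospho-Erk level distribution per well compared with pooled transfected vehicle control wells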); conditions: HeLa MKP-3 transfected, phospho-Erk imaging KS statistic, at 10 µM, cells stimulated with TPA for 15 min
[5] = molecular target: Dual specificity protein phosphatase 6 (Homo sapiens) (UniProt Q16828); test: as above; conditions: HeLa MKP-3 transfected, phospho-Erk imaging KS statistic; at 10 µM; stronger effect = higher value; cells stimulated with TPA for 15 min
[6] = molecular target: Voltage-gated potassium channel subunit beta-2 (Rattus norvegicus) (UniProt P62483); test: KvBeta enzyme negative modulators, primary screen, biochemical, NADPH fluorescence (AID 622;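 active = fluorescence slope higher than the sample average by over 3 SD, cut at about -0.22 in these data, passing the limit was not always enough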;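 also: slope of raw intensity against log time taken from 70 to 1610 s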); conditions: recombinant KvBeta, 4-cyanobenzaldehyde reduction, at 10 µM, stronger effect = higher value
[7] = molecular target: Voltage-gated potassium channel subunit beta-2 (Rattus norvegicus) (UniProt P62483); test: KvBeta positive modulators, primary screen, biochemical, NADPH fluorescence (AID 623;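 active = NADPH fluorescence slope more negative than the mean of all samples by about 3 SD, 99.7% confidence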;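 also: fluorescence intensity change per second fitted from 20 to 320 s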); conditions: Recombinant KvBeta, NADPH fluorescence decrease slope, 10 min; at 10 µM; stronger effect = lower value
[8] = molecular target: Muscarinic acetylcholine receptor M4 (Homo sapiens) (UniProt P08173); test: compounds altering M4/GIRK thallium flux, either direction, primary screen, M4 allosteric agonist project, cell-based, HEK293 M4/GIRK, BTC-AM (AID 625); conditions: at 10 µM, actives lie on both sides;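 also: thallium influx through GIRK channels coupled to M4 in HEK293 cells with BTC-AM dye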
[9] = inhibitors of larval lipid processing in zebrafish, primary screen, whole organism, PED6 fluorescence, gall bladder and intestine (AID 686;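 active = a full or partial loss of lipid-probe fluorescence in the fish gall bladder, intestine or both, judged by eye; inactive = no fluorescence loss, or compound toxic to the fish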;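 also: larvae 5 to 7 days old with five fish per well; signal comes from phospholipase A2 cleavage of quenched PED6 carried via bile; overnight exposure to compound and PED6 before scoring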); conditions: Zebrafish larvae PED6 lipid processing, fluorescence scoring; screened at 20 µM (by protocol)
[10] = inhibitors of Chlamydomonas gravitaxis, primary screen, whole organism, Chlamydomonas reinhardtii, WT vs cilia-less mutant, absorbance, 96-well (AID 463189;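 active = inhibition at or above 50% relative to wild type and mutant plate controls; inactive = inhibition below 50%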;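 also: 0% = wild type cc124 cells in DMSO and 100% = ciliumless bld1 mutant cells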); conditions: OD600 absorbance, 2 days, at 10 µM, stronger effect = higher value
[11] = inhibitors of Sendai virus-induced IRF3 signaling, primary screen, TLR/RLR signaling modifier project, cell-based, Sendai virus stimulus, luciferase, 10K MLSCN set (AID 602276;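 active = inhibition at or above 50% at 10 µM; inactive = inhibition below 50%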;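 also: firefly luciferase from ISG56 promoter only with Renilla not read in this screen; 0% = Sendai virus plus DMSO and 100% = medium plus DMSO without virus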); conditions: HEK293 RL24 IRF3 luciferase reporter, at 10 µM, stronger effect = higher value
[12] = inhibitors of poly I:C-induced TLR3 signaling, primary screen, cell-based, poly I:C stimulus, luciferase, 10K MLSCN set (AID 602277;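 active = inhibition of the reporter signal at or above 50%; inactive = inhibition below 50%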); conditions: HEK293-TLR3 RL24 IRF3 luciferase reporter, at 10 µM, stronger effect = higher value
[13] = measured here: cell density z-score
[14] = measured here: nuclear c-Myc green intensity z-score
[15] = measured here: nuclear pErk red intensity z-score, stronger effect = higher value

Chain of Muscarinic acetylcholine receptor M4 (Homo sapiens) (P08173 whole entry, looked up): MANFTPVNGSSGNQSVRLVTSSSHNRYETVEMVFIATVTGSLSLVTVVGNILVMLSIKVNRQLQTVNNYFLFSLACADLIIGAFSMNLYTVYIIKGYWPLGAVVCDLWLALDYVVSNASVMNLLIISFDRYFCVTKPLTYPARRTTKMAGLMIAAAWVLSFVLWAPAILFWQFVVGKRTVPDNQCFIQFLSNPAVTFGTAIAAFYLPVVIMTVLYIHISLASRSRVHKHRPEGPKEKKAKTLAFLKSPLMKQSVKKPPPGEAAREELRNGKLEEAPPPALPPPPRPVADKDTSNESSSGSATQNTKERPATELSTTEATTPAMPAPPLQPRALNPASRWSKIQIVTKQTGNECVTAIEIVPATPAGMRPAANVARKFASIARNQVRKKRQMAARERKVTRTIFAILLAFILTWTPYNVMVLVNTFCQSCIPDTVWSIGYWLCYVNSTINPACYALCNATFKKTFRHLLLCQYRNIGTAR
Chain of Dual specificity protein phosphatase 6 (Homo sapiens) (Q16828 whole entry, looked up): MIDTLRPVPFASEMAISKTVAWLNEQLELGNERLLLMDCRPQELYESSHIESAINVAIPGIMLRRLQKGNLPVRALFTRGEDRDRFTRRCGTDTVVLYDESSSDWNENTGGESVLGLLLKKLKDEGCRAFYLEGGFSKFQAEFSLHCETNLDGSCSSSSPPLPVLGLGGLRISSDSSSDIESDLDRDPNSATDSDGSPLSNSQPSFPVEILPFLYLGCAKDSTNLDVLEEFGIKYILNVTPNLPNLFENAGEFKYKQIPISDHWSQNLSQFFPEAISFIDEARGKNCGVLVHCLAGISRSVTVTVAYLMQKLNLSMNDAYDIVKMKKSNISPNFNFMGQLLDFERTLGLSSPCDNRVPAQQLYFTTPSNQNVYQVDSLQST
Chain of Voltage-gated potassium channel subunit beta-2 (Rattus norvegicus) (P62483 whole entry, looked up): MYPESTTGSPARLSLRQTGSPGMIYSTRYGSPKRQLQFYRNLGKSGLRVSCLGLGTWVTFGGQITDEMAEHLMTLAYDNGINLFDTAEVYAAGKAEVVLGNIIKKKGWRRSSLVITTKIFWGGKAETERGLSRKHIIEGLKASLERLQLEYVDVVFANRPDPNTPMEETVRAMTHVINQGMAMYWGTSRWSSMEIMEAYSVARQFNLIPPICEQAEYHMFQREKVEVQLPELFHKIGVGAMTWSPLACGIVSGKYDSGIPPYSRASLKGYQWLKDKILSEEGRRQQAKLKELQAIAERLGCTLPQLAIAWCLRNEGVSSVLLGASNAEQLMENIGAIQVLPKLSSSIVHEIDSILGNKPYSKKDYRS

SMILES	cell count [1]	inhibition [1]	inhibition of aggregation [2]	nuclei count [2] [%]	inhibition [3]	nuclei count [3] [%]	z-score [4, 13]	z-score [4, 14]	z-score [4, 15]	inhibition [5]	fluorescence slope [6]	NADPH fluorescence slope [7]	fluorescence slope [8]	outcome [9]	inhibition [10]	inhibition [11]	inhibition [12]
COc1ccc2c(c1)[nH]c1c(=O)n(CCN(C)C)cnc12	660	-3.5% (inactive)	-8.1% (inactive)	102	23.1% (inactive)	135	-1.37	2.24	-0.536	9.61% (inactive)	-0.449 (inactive)	-3.5e-05 (inactive)	0.00667 (inactive)	inactive	2.29% (inactive)	17% (inactive)	24.4% (inactive)
CCC(NC(=O)Nc1cc(OC)c(OC)c(OC)c1)(C(F)(F)F)C(F)(F)F	545	3.4% (inactive)	15.8% (inactive)	97.5	-82.9% (inactive)	141	-0.0203	1.89	0.038	1.9e-07% (inactive)	-0.48 (inactive)	-4e-05 (inactive)	0.00495 (inactive)	inactive	8.7% (inactive)	20% (inactive)	24.9% (inactive)
CCOC(=O)C1(C(=O)OCC)C(c2ccccc2)CC(O)N1C(C)=O (stereo unspecified)	820	-8.8% (inactive)	-55.9% (inactive)	103	-65.8% (inactive)	126	-0.838	1.16	-0.266	32.3% (inactive)	-0.351 (inactive)	-2.6e-05 (inactive)	0.00504 (inactive)	inactive	33.6% (inactive)	15% (inactive)	22.6% (inactive)
CCOC(=O)CC(C#N)c1cn(C)c2ccccc12 (stereo unspecified)	657	-0.6% (inactive)	2.2% (inactive)	104	8.5% (inactive)	135	-1.04	0.465	0.369	-7.28% (inactive)	-0.46 (inactive)	-3.8e-05 (inactive)	0.00661 (inactive)	inactive	13.1% (inactive)	21.5% (inactive)	28.2% (inactive)
O=C(NCCN1CCCCC1)c1ccc(=O)oc1	586	-3% (inactive)	-8.2% (inactive)	90.9	-0.3% (inactive)	130	0.13	0.819	-0.401	4.37% (inactive)	-0.482 (inactive)	-5.1e-05 (inactive)	0.00918 (inactive)	inactive	-5.06% (inactive)	3.93% (inactive)	3.77% (inactive)
O=S(=O)(c1ccc2ccccc2c1)N(CC(O)CN1CCOCC1)c1ccccc1 (stereo unspecified)	576	-8.7% (inactive)	-10.4% (inactive)	113	-7.5% (inactive)	105	0.984	1.41	-0.234	1.42% (inactive)	-0.344 (inactive)	-3.3e-05 (inactive)	0.00503 (inactive)	inactive	143% (active)	20.7% (inactive)	14.9% (inactive)
N#CC1=C(N)N(c2ccccc2)C(c2ccccc2)C1(C#N)C#N (stereo unspecified)	635	-9.5% (inactive)	-8% (inactive)	97.6	7.2% (inactive)	132	0.909	-0.703	1.5	-6.59% (inactive)	-0.346 (inactive)	-7.8e-07 (inactive)	0.00486 (inactive)	inactive	58.7% (active)	16.9% (inactive)	17.3% (inactive)
COc1cccc(N2C(=O)C(O)=C(C(C)=O)C2c2ccc(OC)c(OC)c2)c1 (stereo unspecified)	652	-3.8% (inactive)	14% (inactive)	104	34% (inactive)	106	-1.18	-0.212	0.653	2.46% (inactive)	-0.453 (inactive)	-6.1e-06 (inactive)	0.00642 (inactive)	inactive	-2.64% (inactive)	5.42% (inactive)	-0.11% (inactive)
CCCCCn1c2nc3ccccc3nc2c2c(=O)n(CC(C)C)cnc21	641	-4.1% (inactive)	14.3% (inactive)	105	-73.9% (inactive)	130	-0.357	2.75	1.53	15% (inactive)	-0.429 (inactive)	-4.4e-05 (inactive)	0.00475 (inactive)	inactive	16.4% (inactive)	19.4% (inactive)	19.9% (inactive)
O=C(OCCCN1CCCC1)C1(c2ccccc2)CCCC1	621	2.6% (inactive)	-0.8% (inactive)	80.3	39.9% (inactive)	126	-0.268	-0.108	-0.136	1.04% (inactive)	-0.456 (inactive)	-5.5e-05 (inactive)	0.00493 (inactive)	inactive	91.8% (active)	-13.4% (inactive)	-17.4% (inactive)
CC(C)(C)NCc1cc2ccccc2[nH]c1=O	585	4.5% (inactive)	-3.4% (inactive)	102	-165% (inactive)	146	-1.28	1.15	0.508	16.8% (inactive)	-0.451 (inactive)	-4.7e-05 (inactive)	0.00463 (inactive)	inactive	3.94% (inactive)	12.2% (inactive)	18.4% (inactive)
COc1ccccc1Nc1ncnc2c1cnn2-c1cccc(C)c1	398	-11% (inactive)	23.4% (inactive)	92.4	-38.9% (inactive)	133	-0.0649	-0.454	0.131	-2.59% (inactive)	-0.356 (inactive)	-3.8e-05 (inactive)	0.00739 (inactive)	inactive	4.11% (inactive)	-27.1% (inactive)	-52.1% (inactive)
CCCCc1nc(NCCNC(=O)c2ccco2)c(C#N)c2c1CSC(C)(C)C2	552	-4.6% (inactive)	-1% (inactive)	95.2	-75.5% (inactive)	122	0.34	-0.704	0.0149	9.07% (inactive)	-0.478 (inactive)	-5.7e-05 (inactive)	0.00431 (inactive)	inactive	3.31% (inactive)	1.84% (inactive)	7.1% (inactive)
O=C(NCc1cccnc1)c1ccc(=O)oc1	649	-2% (inactive)	-18.7% (inactive)	103	43% (inactive)	110	-0.741	1.41	-1.58	4.37% (inactive)	-0.496 (inactive)	-4.3e-05 (inactive)	0.00411 (inactive)	inactive	18.7% (inactive)	10.2% (inactive)	11.5% (inactive)
CCOc1c(C)cc2[nH]c(CCC(=O)O)nc2c1C	445	0.7% (inactive)	8.3% (inactive)	97.7	-40.3% (inactive)	116	1.23	-1.62	-1.73	7.42% (inactive)	-0.491 (inactive)	-3.6e-05 (inactive)	0.00428 (inactive)	inactive	21.6% (inactive)	8.15% (inactive)	8.77% (inactive)
CC(=Nc1cccc(O)c1)c1sc2ccccc2c1O	745	-2.4% (inactive)	-13% (inactive)	96.4	-0.7% (inactive)	123	0.824	0.631	-1.52	13.2% (inactive)	-0.303 (inactive)	-6.7e-05 (inactive)	0.0088 (inactive)	inactive; toxic	-2.68% (inactive)	-6% (inactive)	76.3% (active)
COc1ccc2c(c1)C1(C)CC(C)(C)N2C(=O)N1c1ccccc1 (stereo unspecified)	585	-8.2% (inactive)	-18.9% (inactive)	111	-32.4% (inactive)	110	0.165	-1.42	-0.582	-3.95% (inactive)	-0.461 (inactive)	-4.8e-05 (inactive)	0.0047 (inactive)	inactive	4.76% (inactive)	12% (inactive)	23.1% (inactive)
Cc1c(O)c(CN2CCCC(C)C2)cc2c3c(c(=O)oc12)CCC3 (stereo unspecified)	695	-6.3% (inactive)	-0.7% (inactive)	102	30.2% (inactive)	136	-0.479	2	1.18	-8.95% (inactive)	-0.0135 (inactive)	8.2e-07 (inactive)	0.00443 (inactive)	inactive	0.622% (inactive)	13.6% (inactive)	16% (inactive)
